Holding throughout (assay): DAPPL (digital affinity profiling via proximity ligation, sequencing); 10 mM Tris-HCl pH 7.5, 50 mM NaCl, 1 mM DTT, 4% glycerol, room temperature, 30 min; GST-TFs on glutathione beads, 16-mer random dsDNA library, 0.1% formaldehyde crosslink after washing; high values mean tight binding
For one assay, the target named is T1, FLI1 (Homo sapiens, UniProt Q01543 1-452).
T1 sequence: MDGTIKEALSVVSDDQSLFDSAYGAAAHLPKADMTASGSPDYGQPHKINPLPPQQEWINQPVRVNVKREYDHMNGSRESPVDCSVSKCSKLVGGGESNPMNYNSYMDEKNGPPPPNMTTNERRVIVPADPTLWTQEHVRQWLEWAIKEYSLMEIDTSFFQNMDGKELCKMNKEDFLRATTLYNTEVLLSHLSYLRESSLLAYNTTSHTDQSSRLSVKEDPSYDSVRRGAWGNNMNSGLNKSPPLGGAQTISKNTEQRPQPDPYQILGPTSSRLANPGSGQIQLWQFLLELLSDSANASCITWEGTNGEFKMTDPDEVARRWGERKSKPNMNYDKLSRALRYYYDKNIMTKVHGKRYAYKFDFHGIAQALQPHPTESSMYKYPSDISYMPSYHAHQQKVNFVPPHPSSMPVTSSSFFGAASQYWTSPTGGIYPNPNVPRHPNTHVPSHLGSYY
The note with it: protein: recombinant; tags: N-terminal GST; dsDNA, one strand shown. The gist of the method:
(§1)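 Pools were built from human transcription factors expressed in yeast as GST fusions, captured on glutathione beads and DNA-barcoded, along with a tag-only sample. Incubation with 200 nmole of a 16-mer random double-stranded DNA library lasted 30 min at room temperature in Tris/NaCl/DTT/glycerol buffer, and was followed by washing, 0.1% formaldehyde crosslinking, proximity ligation, PCR amplification and Illumina NextSeq500 sequencing. Binding signal is the quotient of each hexamer's read frequency for a factor and its frequency for the tag-only sample.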

For another assay, the target named is T2, ELK1 (Homo sapiens, UniProt P19419 1-428).
T2 sequence: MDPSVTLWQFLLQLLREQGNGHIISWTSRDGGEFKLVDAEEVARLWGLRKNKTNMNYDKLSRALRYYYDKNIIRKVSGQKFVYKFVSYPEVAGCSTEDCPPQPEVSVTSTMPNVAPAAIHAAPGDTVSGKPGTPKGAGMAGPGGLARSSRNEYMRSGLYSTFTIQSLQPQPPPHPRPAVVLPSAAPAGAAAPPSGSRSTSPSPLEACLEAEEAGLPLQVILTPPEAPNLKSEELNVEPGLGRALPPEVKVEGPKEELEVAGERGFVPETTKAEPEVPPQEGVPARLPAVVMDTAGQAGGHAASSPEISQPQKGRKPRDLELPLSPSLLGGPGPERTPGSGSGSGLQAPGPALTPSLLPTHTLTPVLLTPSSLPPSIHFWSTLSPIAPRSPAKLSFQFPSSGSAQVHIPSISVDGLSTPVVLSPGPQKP
Particulars: protein: recombinant; tags: N-terminal GST; dsDNA, one strand shown. The gist of the method:
as §1

For another assay, the target named is T3, GABPA (Homo sapiens, UniProt Q06546 1-454).
T3 sequence: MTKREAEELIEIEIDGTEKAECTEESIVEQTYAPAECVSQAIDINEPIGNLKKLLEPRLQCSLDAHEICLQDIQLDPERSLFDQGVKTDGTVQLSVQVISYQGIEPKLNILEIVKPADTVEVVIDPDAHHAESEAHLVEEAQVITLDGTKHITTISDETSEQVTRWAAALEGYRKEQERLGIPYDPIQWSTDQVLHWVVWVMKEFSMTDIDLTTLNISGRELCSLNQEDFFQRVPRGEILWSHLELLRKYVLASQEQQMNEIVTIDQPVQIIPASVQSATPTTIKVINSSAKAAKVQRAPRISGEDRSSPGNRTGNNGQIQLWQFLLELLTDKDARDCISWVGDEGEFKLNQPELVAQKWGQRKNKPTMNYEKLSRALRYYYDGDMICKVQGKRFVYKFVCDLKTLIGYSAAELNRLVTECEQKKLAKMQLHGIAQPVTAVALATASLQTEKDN
Particulars: protein: recombinant; tags: N-terminal GST; dsDNA, one strand shown. The method in brief: as §1

For a further assay, the target named is T4, ERG (Homo sapiens, UniProt P11308 1-479).
T4 sequence: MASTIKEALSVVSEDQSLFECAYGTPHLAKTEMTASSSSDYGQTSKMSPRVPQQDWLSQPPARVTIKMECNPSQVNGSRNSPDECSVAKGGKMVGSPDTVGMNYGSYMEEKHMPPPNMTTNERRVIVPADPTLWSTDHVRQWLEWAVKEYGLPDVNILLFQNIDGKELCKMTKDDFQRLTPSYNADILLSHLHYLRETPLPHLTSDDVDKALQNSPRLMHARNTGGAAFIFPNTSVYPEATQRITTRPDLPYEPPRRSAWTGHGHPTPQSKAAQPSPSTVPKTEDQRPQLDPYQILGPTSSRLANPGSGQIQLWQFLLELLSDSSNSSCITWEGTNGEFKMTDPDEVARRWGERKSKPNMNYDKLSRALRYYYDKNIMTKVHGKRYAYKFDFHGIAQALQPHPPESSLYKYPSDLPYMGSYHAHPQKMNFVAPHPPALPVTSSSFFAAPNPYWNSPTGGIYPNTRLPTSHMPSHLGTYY
Particulars: protein: recombinant; tags: N-terminal GST; dsDNA, one strand shown. The method in brief:
as §1

The target of the next assay is ELF1 (Homo sapiens, UniProt P32519 1-619). The note with it: protein: recombinant; tags: N-terminal GST; dsDNA, one strand shown. The gist of the method: as §1
Sequence of ELF1 (P32519 whole entry): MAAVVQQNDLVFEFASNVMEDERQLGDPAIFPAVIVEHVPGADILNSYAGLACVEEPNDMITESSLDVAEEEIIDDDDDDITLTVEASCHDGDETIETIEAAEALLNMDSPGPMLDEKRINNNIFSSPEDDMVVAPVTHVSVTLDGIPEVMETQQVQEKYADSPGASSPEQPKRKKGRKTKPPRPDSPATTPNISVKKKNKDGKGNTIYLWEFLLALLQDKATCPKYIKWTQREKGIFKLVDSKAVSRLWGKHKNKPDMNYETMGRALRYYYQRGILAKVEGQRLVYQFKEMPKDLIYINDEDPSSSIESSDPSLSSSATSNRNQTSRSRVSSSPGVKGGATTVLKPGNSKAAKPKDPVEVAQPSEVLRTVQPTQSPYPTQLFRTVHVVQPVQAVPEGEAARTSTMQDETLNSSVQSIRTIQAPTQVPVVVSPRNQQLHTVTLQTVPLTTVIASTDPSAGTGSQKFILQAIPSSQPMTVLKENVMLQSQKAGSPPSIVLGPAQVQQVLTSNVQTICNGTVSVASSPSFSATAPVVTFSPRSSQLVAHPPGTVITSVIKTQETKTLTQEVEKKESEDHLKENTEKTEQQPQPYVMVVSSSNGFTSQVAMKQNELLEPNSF
For a further assay, the target named is T5, EHF (Homo sapiens, UniProt Q9NZC4 1-300).
T5 sequence: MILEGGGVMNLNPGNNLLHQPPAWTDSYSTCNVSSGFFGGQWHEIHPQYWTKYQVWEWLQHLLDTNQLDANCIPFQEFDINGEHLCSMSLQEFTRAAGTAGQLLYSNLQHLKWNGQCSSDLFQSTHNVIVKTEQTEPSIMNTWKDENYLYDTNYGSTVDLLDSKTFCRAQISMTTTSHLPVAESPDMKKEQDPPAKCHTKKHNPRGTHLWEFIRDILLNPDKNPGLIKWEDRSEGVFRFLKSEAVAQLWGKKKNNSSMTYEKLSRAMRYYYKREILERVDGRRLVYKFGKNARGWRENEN
The note with it: protein: recombinant; tags: N-terminal GST; dsDNA, one strand shown. The method in brief: as §1

In a further assay the target is SPI1 (Homo sapiens, UniProt P17947 1-270). The note with it: protein: recombinant; tags: N-terminal GST; dsDNA, one strand shown. The method in brief: as §1
Another assay deals with SPIB (Homo sapiens, UniProt Q01892 1-262). Particulars: protein: recombinant; tags: N-terminal GST; dsDNA, one strand shown. The gist of the method:
as §1

A further assay deals with T6, ELK3 (Homo sapiens, UniProt P41970 1-407).
T6 sequence: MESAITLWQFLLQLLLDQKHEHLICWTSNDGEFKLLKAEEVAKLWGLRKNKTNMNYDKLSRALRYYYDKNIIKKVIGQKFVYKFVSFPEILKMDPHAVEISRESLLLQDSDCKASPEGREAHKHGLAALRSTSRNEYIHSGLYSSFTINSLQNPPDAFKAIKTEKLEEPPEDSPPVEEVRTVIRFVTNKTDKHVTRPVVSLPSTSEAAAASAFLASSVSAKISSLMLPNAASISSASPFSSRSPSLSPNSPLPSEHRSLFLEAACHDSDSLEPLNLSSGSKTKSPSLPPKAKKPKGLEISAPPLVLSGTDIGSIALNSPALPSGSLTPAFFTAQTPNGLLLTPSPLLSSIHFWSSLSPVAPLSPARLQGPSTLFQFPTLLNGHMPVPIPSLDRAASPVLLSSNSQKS
Particulars: protein: recombinant; tags: N-terminal GST; dsDNA, one strand shown. The gist of the method:
as §1

For another assay, the target named is T7, FEV (Homo sapiens, UniProt Q99581 1-238).
T7 sequence: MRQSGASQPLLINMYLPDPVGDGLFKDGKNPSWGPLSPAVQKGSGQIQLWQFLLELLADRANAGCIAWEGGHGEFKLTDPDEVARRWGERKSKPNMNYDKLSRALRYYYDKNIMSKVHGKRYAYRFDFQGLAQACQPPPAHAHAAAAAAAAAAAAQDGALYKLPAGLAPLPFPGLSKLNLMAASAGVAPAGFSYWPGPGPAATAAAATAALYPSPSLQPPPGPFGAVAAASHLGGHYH
Particulars: protein: recombinant; tags: N-terminal GST; dsDNA, one strand shown. The gist of the method: as §1

The target in the next assay is ETV5 (Homo sapiens, UniProt P41161 1-510). The note with it: protein: recombinant; tags: N-terminal GST; dsDNA, one strand shown. The method in brief:
as §1

Another assay deals with HSF1 (Homo sapiens, UniProt Q00613 1-529). Particulars: protein: recombinant; tags: N-terminal GST; chain copies: 3; dsDNA, one strand shown. The method in brief: as §1
Sequence of HSF1 (Q00613 whole entry): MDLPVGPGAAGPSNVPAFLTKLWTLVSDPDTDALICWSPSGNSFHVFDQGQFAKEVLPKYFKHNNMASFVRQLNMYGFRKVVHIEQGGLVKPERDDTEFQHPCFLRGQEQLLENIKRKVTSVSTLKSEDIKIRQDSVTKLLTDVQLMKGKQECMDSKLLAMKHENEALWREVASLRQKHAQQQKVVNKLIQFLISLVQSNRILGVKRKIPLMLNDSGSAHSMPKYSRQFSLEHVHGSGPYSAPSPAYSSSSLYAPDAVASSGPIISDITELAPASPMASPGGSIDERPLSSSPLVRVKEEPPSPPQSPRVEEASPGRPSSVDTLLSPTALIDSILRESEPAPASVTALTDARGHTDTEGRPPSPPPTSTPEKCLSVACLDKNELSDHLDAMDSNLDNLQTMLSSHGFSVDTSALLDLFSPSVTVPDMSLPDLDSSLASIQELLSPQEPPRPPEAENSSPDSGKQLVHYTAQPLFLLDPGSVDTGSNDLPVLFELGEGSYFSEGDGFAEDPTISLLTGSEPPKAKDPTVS
A further assay has as its target T8, SPIC (Homo sapiens, UniProt Q8N5J4 1-248).
T8 sequence: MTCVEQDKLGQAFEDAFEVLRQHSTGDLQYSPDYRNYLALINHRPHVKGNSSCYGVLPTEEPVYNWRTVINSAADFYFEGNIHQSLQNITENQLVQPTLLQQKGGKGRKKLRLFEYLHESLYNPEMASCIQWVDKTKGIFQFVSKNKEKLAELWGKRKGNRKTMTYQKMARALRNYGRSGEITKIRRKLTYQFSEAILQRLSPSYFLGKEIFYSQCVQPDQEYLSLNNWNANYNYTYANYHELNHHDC
The note with it: protein: recombinant; tags: N-terminal GST; dsDNA, one strand shown. The gist of the method: as §1

The target in the next assay is ELF4 (Homo sapiens, UniProt Q99607 1-663). The note with it: protein: recombinant; tags: N-terminal GST; dsDNA, one strand shown. The method in brief: as §1
Sequence of ELF4 (Q99607 whole entry): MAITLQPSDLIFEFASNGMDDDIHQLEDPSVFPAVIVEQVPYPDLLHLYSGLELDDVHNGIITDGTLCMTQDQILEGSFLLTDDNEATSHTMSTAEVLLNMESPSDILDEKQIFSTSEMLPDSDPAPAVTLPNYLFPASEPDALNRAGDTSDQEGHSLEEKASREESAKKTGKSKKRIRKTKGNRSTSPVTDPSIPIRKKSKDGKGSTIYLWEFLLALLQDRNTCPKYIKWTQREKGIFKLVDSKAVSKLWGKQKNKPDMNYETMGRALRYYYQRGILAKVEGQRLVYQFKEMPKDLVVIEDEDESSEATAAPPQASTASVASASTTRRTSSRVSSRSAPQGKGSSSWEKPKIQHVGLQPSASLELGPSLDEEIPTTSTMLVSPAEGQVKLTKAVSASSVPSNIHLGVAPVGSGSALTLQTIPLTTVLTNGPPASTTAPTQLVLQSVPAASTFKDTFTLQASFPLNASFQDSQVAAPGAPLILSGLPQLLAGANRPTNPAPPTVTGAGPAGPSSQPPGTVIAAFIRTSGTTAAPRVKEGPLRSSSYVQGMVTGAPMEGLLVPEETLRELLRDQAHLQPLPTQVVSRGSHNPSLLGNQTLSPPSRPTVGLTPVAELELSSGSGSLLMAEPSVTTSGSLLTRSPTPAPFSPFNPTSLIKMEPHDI
The next assay has as its target T9, ELK4 (Homo sapiens, UniProt P28324-2 1-405).
T9 sequence: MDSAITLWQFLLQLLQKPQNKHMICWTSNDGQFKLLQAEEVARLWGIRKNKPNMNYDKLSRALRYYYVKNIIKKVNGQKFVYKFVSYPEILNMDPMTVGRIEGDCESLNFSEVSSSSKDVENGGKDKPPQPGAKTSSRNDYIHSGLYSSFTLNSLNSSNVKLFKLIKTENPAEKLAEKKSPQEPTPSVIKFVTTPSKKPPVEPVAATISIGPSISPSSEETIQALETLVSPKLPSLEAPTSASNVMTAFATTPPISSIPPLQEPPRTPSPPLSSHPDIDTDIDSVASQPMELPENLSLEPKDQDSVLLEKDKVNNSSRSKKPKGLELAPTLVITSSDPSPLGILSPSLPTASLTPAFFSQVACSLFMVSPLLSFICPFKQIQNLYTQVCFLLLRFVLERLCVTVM
Particulars: protein: recombinant; tags: N-terminal GST; dsDNA, one strand shown. The method in brief:
as §1

The next assay has as its target T10, ETV2 (Homo sapiens, UniProt O00321 1-342).
T10 sequence: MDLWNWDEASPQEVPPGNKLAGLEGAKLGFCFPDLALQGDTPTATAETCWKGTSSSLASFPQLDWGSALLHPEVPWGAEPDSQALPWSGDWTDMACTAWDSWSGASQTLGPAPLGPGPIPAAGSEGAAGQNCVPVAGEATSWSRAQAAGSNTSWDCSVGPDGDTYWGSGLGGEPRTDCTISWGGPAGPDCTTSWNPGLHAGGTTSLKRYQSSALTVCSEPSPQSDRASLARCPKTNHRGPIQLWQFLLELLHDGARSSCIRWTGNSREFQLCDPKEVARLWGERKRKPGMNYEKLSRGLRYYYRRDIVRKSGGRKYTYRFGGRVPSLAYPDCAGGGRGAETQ
The note with it: protein: recombinant; tags: N-terminal GST; dsDNA, one strand shown. The gist of the method:
as §1

The next assay has as its target T11, ELF3 (Homo sapiens, UniProt P78545 1-371).
T11 sequence: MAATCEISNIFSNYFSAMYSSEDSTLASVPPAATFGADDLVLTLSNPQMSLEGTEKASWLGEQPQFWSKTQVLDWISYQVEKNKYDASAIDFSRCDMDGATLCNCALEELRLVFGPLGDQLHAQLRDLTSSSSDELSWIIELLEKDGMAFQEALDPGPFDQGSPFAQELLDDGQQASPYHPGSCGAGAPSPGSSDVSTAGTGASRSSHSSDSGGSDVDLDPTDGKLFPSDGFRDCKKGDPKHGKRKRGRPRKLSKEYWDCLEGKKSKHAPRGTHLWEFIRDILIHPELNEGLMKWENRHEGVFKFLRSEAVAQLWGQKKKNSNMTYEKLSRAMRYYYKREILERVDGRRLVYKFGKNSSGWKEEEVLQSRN
Particulars: protein: recombinant; tags: N-terminal GST; dsDNA, one strand shown. The method in brief: as §1

A further assay addresses CRX (Homo sapiens, UniProt O43186 1-299). The note with it: protein: recombinant; tags: N-terminal GST; dsDNA, one strand shown. The method in brief: as §1
For a further assay, the target named is ETV1 (Homo sapiens, UniProt P50549 1-477). The note with it: protein: recombinant; tags: N-terminal GST; dsDNA, one strand shown. The method in brief:
as §1

Sequence of CRX (O43186 whole entry): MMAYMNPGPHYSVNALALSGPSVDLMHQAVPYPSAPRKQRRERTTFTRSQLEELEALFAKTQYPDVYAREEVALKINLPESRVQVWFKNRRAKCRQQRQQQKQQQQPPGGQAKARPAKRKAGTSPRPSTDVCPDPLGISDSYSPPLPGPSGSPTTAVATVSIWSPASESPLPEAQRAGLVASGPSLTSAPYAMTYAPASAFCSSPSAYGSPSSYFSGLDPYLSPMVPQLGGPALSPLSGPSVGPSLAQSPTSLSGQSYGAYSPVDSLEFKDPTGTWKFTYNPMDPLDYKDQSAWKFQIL
Sequence of ETV5 (P41161 whole entry): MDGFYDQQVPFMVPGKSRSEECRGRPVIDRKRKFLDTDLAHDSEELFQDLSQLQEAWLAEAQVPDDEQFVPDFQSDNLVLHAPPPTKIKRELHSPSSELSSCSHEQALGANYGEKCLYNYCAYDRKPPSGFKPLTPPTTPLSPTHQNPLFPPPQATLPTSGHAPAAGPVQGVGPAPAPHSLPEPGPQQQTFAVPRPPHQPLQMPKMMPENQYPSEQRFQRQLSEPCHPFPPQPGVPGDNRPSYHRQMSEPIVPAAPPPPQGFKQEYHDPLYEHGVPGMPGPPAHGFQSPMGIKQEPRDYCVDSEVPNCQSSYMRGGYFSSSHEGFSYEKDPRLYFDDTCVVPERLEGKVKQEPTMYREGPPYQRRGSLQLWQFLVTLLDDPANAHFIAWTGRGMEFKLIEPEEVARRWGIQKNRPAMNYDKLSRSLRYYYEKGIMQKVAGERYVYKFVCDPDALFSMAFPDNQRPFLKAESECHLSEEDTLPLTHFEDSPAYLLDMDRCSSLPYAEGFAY
Sequence of SPIB (Q01892 whole entry): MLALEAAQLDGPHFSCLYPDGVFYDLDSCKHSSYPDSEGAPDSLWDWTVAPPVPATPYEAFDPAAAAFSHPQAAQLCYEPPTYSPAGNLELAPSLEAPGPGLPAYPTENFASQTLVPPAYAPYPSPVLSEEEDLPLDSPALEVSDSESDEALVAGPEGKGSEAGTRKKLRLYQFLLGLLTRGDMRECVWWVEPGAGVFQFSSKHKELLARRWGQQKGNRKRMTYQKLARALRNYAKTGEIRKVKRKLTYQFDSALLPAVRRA
Sequence of ETV1 (P50549 whole entry): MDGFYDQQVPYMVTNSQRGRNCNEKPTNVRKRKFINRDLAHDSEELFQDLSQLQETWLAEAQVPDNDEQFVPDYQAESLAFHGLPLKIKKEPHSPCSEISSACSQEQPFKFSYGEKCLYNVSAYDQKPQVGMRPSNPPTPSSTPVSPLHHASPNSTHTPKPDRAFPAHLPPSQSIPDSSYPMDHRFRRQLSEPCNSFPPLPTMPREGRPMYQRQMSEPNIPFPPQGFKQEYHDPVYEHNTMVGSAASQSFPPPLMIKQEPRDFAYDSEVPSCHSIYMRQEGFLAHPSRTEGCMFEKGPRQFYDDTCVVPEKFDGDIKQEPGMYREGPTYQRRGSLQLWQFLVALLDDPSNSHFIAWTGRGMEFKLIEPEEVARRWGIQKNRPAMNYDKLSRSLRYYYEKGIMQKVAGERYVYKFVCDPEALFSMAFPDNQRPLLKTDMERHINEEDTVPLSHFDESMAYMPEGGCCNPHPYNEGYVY

As to ATAGTT, the binding signal in the assay with FLI1 was 1.18 fold enrichment (6-mer frequency, TF over GST control); with ELK1, 1.16 fold enrichment (6-mer frequency, TF over GST control); with GABPA, 1.16 fold enrichment (6-mer frequency, TF over GST control); with ERG, 1.18 fold enrichment (6-mer frequency, TF over GST control); with ELF1 it was 1.16 fold enrichment (6-mer frequency, TF over GST control); with EHF, 1.18 fold enrichment (6-mer frequency, TF over GST control). Also, the binding signal with SPI1 was 1.11 fold enrichment (6-mer frequency, TF over GST control); with SPIB it was 1.2 fold enrichment (6-mer frequency, TF over GST control); with ELK3, 1.11 fold enrichment (6-mer frequency, TF over GST control); in the assay with FEV, 1.11 fold enrichment (6-mer frequency, TF over GST control); with ETV5 it was 1.25 fold enrichment (6-mer frequency, TF over GST control); with HSF1, 1.15 fold enrichment (6-mer frequency, TF over GST control). Also, the binding signal with SPIC is 1.14 fold enrichment (6-mer frequency, TF over GST control); with ELF4 it was 1.18 fold enrichment (6-mer frequency, TF over GST control); in the assay with ELK4 it was 1.39 fold enrichment (6-mer frequency, TF over GST control); with ETV2 it was 1.14 fold enrichment (6-mer frequency, TF over GST control); with ELF3 it was 1.29 fold enrichment (6-mer frequency, TF over GST control); in the assay with CRX, 1.1 fold enrichment (6-mer frequency, TF over GST control). In addition, the binding signal in the assay with ETV1 is 1.11 fold enrichment (6-mer frequency, TF over GST control).
